MmCpn inh – M. maripaludis TRiC chaperonin inhibition; purified Mm-Cpn ATPase, ADP Transcreener TR-FRET; Potency, µM (series often up to 76.9 µM), hits mostly inhibitors; 0.031% of 330,000 active; AID 504842; note: nearly all actives have a fitted effect of over 80% in size
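TR-FRET (320 nm excitation; 590 and 665 nm emission) reports ADP made from 10 uM ATP by 25 nM enzyme; compounds were preincubated 10 min, reaction run 30 min, both at 37°C.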
CCT modulator – cytosolic chaperonin activity modulation. purified chaperonin ATPase assay, HTRF ADP detection, 30 min. activity change, % (concentration not given with the values), hits read low. 0.3% of 360,000 active. AID 651819; in the data active = activity change below about -30%
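Nucleotide hydrolysis assay: TRiC at 20–40 nM final (set by batch activity) with 10 uM ATP, 30 min at 37 °C, in presence of 76 uM compound. Detection by competitive ADP HTRF, 30 min ambient.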
G9a block – blocks human histone lysine methyltransferase G9a; Q96KQ7; G9a H3K9 monomethylation, AlphaScreen, 2 h; Potency, µM (titrated, usually from 102 µM), actives largely listed as inhibitors; 8.8% of 350,000 active; AID 504332; note: nearly all actives have a fitted effect of over 75% in size
Target sequence (Q96KQ7 913-1193 limits assumed): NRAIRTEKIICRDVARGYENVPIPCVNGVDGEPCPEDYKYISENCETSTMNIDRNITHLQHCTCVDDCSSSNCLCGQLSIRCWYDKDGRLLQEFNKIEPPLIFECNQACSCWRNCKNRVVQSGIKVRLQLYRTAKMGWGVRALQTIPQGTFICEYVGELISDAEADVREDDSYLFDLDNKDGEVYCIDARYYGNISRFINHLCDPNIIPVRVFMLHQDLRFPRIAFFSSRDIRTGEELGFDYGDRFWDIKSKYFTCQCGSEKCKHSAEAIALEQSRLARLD
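G9a (20 nM) was preincubated 15 min with compound, then reacted 2 h at room temperature with 500 nM biotin-H3K9 peptide and 20 µM SAM. Monomethyl-H3K9 detected by AlphaScreen using anti-H3K9me1 antibody.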
PLK1 PBD inh – PLK1 (human) polo-box domain binding inhibition; Plk1 PBD binding of FITC phosphopeptide, fluorescence polarization; Potency, µM, actives largely listed as inhibitors; 2.8% of 360,000 active; AID 720504; note: series mostly up to about 57 µM; nearly all actives have a fitted effect of over 65% in size
Sfp PPTase inh – inhibitors of Bacillus subtilis Sfp phosphopantetheinyl transferase; Q9F4F7; Biochemical Sfp PPTase activity, qHTS; Potency, µM, most hits filed as inhibitors; 3.5% of 310,000 active;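 note: the enzyme is Sfp with the accession as filed and its product quenches rhodamine fluorescence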
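Compounds were incubated with enzyme (final 15 nM) for 15 min at room temperature before substrate addition started the reaction. Fluorescence at 525 nm excitation, 598 nm emission was recorded immediately and after 30 minutes.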
VDR inh – vitamin D3 receptor (human) inhibition; VDR-SRC2-3 peptide fluorescence polarization, 2 h; Potency, µM, actives largely listed as inhibitors; 0.93% of 400,000 active; AID 504847
Target sequence (P11473 whole entry, looked up): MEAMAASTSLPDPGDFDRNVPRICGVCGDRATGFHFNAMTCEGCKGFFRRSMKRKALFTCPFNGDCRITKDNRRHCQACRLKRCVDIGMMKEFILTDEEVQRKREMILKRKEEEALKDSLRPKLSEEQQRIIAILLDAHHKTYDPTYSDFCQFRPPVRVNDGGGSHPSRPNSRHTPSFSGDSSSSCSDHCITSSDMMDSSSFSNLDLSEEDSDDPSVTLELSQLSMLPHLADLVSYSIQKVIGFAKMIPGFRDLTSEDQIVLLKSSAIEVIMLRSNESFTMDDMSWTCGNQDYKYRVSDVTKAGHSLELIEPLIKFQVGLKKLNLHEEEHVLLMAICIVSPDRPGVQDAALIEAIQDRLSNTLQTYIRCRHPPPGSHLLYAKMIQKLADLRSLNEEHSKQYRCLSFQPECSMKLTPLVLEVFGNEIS
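Inhibition of the VDR/SRC2-3 peptide interaction is quantified by fluorescence polarization. Compounds (23 nl, pintool) incubate with the reagents for 2 hours at ambient room temperature.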
Large screens that a line does not name were inactive. Sampled rows, rich in hits. Any-hit rate of the full collection: about 10%. Unless noted, calls come from the whole dose curve; as a rule, active = well fitted curve in the direction sought with a large enough effect; inconclusive = small, poorly fitted or top-dose-only effect, or another doubt; inactive = no such curve, though single readings can be large; an effect the other way counts as inactive or inconclusive.

CC(C)[C@H](NC(=O)OC(C)(C)C)C(=O)N/N=C/c1cccc2nccnc12	G9a block 4.5µM
O=C(COc1ccc([N+](=O)[O-])cc1)Nc1ccc2c(c1)nc1n2CCOC1	PLK1 PBD inh 2.99µM, VDR inh inconclusive
Cc1ccccc1OCC(=O)N(Cc1ccc(C(C)C)cc1)C1CCS(=O)(=O)C1 (configuration not stated)	none (no result: MmCpn inh, CCT modulator, PLK1 PBD inh, Sfp PPTase inh)
O=C(O)c1cc(N/N=C/c2ccncc2)ccc1Cl	PLK1 PBD inh inconclusive
COc1ccc(C(=O)CSc2nnc(CN3CCCCC3)n2-c2ccc(F)cc2)cc1	G9a block inconclusive
O=C(NCc1ccccc1)c1ccc(NC(=O)c2nsc3ccccc23)cc1	none (no result: MmCpn inh, CCT modulator, PLK1 PBD inh, Sfp PPTase inh)
C=CCSc1nc2c(c(=O)[nH]c(=O)n2C)n1C(C)C	G9a block inconclusive, PLK1 PBD inh 27µM, Sfp PPTase inh inconclusive
CN(C)c1ccc(-c2cc(N(C)Cc3ccco3)ncn2)cc1	VDR inh inconclusive (no result: MmCpn inh, CCT modulator, PLK1 PBD inh)
O=C(Nc1ccccc1C(F)(F)F)c1cc2nc(-c3ccccc3)cc(-c3ccccc3)n2n1	none (no result: MmCpn inh, CCT modulator, PLK1 PBD inh, Sfp PPTase inh)
Cc1cc(C)nc(NS(=O)(=O)c2ccc(NC(=O)CSc3nc(-c4ccccc4)c(C#N)c(=O)[nH]3)cc2)n1	MmCpn inh inconclusive, G9a block 79µM
Clc1cc(Br)ccc1OCCN1CCOCC1	G9a block 10µM, Sfp PPTase inh inconclusive
CC(Oc1ccccc1)C(=O)N1CCN(c2ncccn2)CC1 (configuration not stated)	none (no result: Sfp PPTase inh)
C[C@H](NC(=O)[C@@H]1Cc2ccccc2CN1)C(=O)NC1CCCC1	G9a block 79.4µM
O=C(NCCCN1CCOCC1)c1ccc2c(=O)n(CCc3ccccc3)c(=O)[nH]c2c1	none
Cc1oc(-c2ccc(Cl)cc2)nc1CN1CCCC(C(=O)NC2CC2)C1 (configuration not stated)	PLK1 PBD inh 21µM, VDR inh inconclusive
CCCn1c(N)c(C(=O)CN(C)CC(=O)Nc2c(C)cc(C)cc2C)c(=O)[nH]c1=O	none (no result: Sfp PPTase inh)
CSc1ccccc1NC(=O)c1ccc(N2CC3CC(C2)c2cccc(=O)n2C3)c(NC(=O)c2cccnc2)c1 (configuration not stated)	G9a block 71µM
O=C(Nc1ccccc1C(=O)Nc1nnc(C(F)(F)F)s1)c1ccccc1Cl	PLK1 PBD inh 27µM
COc1ccc(-c2coc3c(CN4CCCCC4)c(O)c(CN4CCCCC4)c(O)c3c2=O)cc1	Sfp PPTase inh 16µM (no result: CCT modulator, PLK1 PBD inh, VDR inh)
CCN(CC)CCNC(=O)c1c(O)c2c([nH]c1=O)CCCC2	G9a block 79µM
CCOc1cccc(C(=O)NNC(=O)C2C3C=CC(C3)C2C(=O)O)c1 (configuration not stated)	Sfp PPTase inh 35.5µM
CCOC(=O)c1noc2ncn(CC(=O)Nc3cccc(C(F)(F)F)c3)c(=O)c12	none (no result: MmCpn inh, CCT modulator, PLK1 PBD inh, Sfp PPTase inh)
O=[N+]([O-])c1ccccc1OCCOc1ccccc1[N+](=O)[O-]	none (no result: G9a block)
CNC(=O)C(Sc1nc(C)nc2c1oc1ccccc12)C(C)=O (configuration not stated)	G9a block 18µM, Sfp PPTase inh 50µM
CCn1c(CNC(=O)C2CCCCC2)cc2ccccc21	CCT modulator -52.1
CCN(CC)c1ccc(C(=O)N2CCc3c([nH]c4ccccc34)C2c2ccc(F)cc2)cc1 (configuration not stated)	none (no result: MmCpn inh, CCT modulator, PLK1 PBD inh, Sfp PPTase inh)
O=C(c1cccc(Cl)c1)N1CCn2c1nc1ccccc12	none
COCC(C)NCc1ccc(C)cc1C (configuration not stated)	G9a block 11µM
COc1cccc(C(=O)NCCS(=O)(=O)N2CCC(C)CC2)c1	G9a block 35µM (no result: Sfp PPTase inh)
CCn1c(=O)c(C(=O)NCCc2ccccc2)c(O)c2ccccc21	Sfp PPTase inh inconclusive
COc1cccc(C2NC(=O)c3sc(=S)n(-c4ccccc4)c3N2)c1 (configuration not stated)	G9a block 39.8µM, VDR inh inconclusive
CCCSc1nc2c(c(=O)[nH]c(=O)n2C)n1Cc1ccc(C)cc1	none
CCN(CC)c1ccc(S(=O)(=O)N2CCOCC2)cc1NC(=O)CSc1nncn1C	G9a block inconclusive (no result: Sfp PPTase inh)
O=C(/C=C/c1cccs1)NC(=S)NNC(=O)c1ccccc1O	G9a block 10µM
CCn1cc2nc(SCc3ccccc3F)n(Cc3ccc(C)cc3)c(=O)c2n1	none (no result: MmCpn inh, CCT modulator, PLK1 PBD inh, Sfp PPTase inh)
CC1(C)Oc2ccc3ccc(=O)oc3c2/C(=C/Nc2ccccc2)C1=O	G9a block 71µM
Cc1ccc(-c2nc(CNC(=O)c3ccco3)cs2)cc1	G9a block 50µM
Cc1nc(SCC(=O)Nc2ccccc2)c2oc3ccccc3c2n1	none
C#CCCCO/N=C1/C[C@@H](O)[C@@H](O)[C@@H]2[C@@H]3C(=O)N(Cc4ccc5c(c4)OCO5)C(=O)[C@H]3CC[C@@H]12	none (no result: MmCpn inh, CCT modulator, G9a block, PLK1 PBD inh, VDR inh)
CN[C@H]1[C@@H](O[C@@H]2[C@H](O[C@@H]3[C@@H](O)[C@@H](O)[C@@H](N=C(N)N)[C@@H](O)[C@@H]3N=C(N)N)O[C@H](C)[C@@]2(O)C=O)O[C@@H](CO)[C@@H](O)[C@H]1O	none (no result: MmCpn inh, CCT modulator, PLK1 PBD inh)
COCCn1c(=O)c2c(nc3n2CC(C)CN3Cc2ccccc2)n(C)c1=O (configuration not stated)	none
CN(Cc1ccccc1)C(=O)c1ccc(CSc2nc3cccnc3n2Cc2ccccc2)cc1	none (no result: MmCpn inh, CCT modulator, PLK1 PBD inh, Sfp PPTase inh)
COC(=O)c1ccc(C(=O)N(CCN(C)C)c2nc3c(Cl)cccc3s2)cc1	G9a block 56.2µM
CCCN(C(=O)Cn1nc(Cc2cccnc2)c2ccccc2c1=O)c1ccc(C(C)C)cc1	none (no result: MmCpn inh, CCT modulator, PLK1 PBD inh, Sfp PPTase inh)
Cc1ccc(OCC(=O)Nc2ccc3c(c2)nc2n3CCOC2)cc1	G9a block inconclusive
COc1ccc2oc(-c3ccc(O)cc3)cc(=O)c2c1	none (no result: MmCpn inh, CCT modulator, G9a block, PLK1 PBD inh, VDR inh)
COc1ccc(S(=O)(=O)N2CCN(CCCOc3ccc(F)cc3)CC2)cc1OC	none
O=C(/C=C/c1ccco1)Nc1ccc(-c2nc3ccccc3[nH]2)cc1	G9a block 39.8µM
Oc1c(C(c2ccccc2)N2CCCCC2)ccc2ccccc12 (configuration not stated)	PLK1 PBD inh 3µM (no result: MmCpn inh, G9a block, Sfp PPTase inh, VDR inh)
